Data reported in PubChem BioAssay AID1671202 (University of Kansas High Throughput Screening Laboratory, 2021).
“And” between values parts separate entries of the source, which are not always exact repeats. Identical values can stand only once. Among all 190,000 compounds or so, about 6,900 (3.6%) were called active. Cut-off read from the data, not from the text of the source: active = inhibition above about 50%; inactive = the rest. The entries come from a sample that favours actives as a whole.

target: Huntingtin (Homo sapiens) (UniProt P42858); experiment: mutant huntingtin-calmodulin interaction inhibitors – biochemical, AlphaScreen, primary screen (AID 1671202); details: AlphaScreen His-mHTT/GST-CaM binding, luminescence; at 15 µM, hits give high values;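 note: 0% = both proteins with DMSO and 100% = one protein alone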
Sequence (P42858 whole entry, looked up, stated change not applied): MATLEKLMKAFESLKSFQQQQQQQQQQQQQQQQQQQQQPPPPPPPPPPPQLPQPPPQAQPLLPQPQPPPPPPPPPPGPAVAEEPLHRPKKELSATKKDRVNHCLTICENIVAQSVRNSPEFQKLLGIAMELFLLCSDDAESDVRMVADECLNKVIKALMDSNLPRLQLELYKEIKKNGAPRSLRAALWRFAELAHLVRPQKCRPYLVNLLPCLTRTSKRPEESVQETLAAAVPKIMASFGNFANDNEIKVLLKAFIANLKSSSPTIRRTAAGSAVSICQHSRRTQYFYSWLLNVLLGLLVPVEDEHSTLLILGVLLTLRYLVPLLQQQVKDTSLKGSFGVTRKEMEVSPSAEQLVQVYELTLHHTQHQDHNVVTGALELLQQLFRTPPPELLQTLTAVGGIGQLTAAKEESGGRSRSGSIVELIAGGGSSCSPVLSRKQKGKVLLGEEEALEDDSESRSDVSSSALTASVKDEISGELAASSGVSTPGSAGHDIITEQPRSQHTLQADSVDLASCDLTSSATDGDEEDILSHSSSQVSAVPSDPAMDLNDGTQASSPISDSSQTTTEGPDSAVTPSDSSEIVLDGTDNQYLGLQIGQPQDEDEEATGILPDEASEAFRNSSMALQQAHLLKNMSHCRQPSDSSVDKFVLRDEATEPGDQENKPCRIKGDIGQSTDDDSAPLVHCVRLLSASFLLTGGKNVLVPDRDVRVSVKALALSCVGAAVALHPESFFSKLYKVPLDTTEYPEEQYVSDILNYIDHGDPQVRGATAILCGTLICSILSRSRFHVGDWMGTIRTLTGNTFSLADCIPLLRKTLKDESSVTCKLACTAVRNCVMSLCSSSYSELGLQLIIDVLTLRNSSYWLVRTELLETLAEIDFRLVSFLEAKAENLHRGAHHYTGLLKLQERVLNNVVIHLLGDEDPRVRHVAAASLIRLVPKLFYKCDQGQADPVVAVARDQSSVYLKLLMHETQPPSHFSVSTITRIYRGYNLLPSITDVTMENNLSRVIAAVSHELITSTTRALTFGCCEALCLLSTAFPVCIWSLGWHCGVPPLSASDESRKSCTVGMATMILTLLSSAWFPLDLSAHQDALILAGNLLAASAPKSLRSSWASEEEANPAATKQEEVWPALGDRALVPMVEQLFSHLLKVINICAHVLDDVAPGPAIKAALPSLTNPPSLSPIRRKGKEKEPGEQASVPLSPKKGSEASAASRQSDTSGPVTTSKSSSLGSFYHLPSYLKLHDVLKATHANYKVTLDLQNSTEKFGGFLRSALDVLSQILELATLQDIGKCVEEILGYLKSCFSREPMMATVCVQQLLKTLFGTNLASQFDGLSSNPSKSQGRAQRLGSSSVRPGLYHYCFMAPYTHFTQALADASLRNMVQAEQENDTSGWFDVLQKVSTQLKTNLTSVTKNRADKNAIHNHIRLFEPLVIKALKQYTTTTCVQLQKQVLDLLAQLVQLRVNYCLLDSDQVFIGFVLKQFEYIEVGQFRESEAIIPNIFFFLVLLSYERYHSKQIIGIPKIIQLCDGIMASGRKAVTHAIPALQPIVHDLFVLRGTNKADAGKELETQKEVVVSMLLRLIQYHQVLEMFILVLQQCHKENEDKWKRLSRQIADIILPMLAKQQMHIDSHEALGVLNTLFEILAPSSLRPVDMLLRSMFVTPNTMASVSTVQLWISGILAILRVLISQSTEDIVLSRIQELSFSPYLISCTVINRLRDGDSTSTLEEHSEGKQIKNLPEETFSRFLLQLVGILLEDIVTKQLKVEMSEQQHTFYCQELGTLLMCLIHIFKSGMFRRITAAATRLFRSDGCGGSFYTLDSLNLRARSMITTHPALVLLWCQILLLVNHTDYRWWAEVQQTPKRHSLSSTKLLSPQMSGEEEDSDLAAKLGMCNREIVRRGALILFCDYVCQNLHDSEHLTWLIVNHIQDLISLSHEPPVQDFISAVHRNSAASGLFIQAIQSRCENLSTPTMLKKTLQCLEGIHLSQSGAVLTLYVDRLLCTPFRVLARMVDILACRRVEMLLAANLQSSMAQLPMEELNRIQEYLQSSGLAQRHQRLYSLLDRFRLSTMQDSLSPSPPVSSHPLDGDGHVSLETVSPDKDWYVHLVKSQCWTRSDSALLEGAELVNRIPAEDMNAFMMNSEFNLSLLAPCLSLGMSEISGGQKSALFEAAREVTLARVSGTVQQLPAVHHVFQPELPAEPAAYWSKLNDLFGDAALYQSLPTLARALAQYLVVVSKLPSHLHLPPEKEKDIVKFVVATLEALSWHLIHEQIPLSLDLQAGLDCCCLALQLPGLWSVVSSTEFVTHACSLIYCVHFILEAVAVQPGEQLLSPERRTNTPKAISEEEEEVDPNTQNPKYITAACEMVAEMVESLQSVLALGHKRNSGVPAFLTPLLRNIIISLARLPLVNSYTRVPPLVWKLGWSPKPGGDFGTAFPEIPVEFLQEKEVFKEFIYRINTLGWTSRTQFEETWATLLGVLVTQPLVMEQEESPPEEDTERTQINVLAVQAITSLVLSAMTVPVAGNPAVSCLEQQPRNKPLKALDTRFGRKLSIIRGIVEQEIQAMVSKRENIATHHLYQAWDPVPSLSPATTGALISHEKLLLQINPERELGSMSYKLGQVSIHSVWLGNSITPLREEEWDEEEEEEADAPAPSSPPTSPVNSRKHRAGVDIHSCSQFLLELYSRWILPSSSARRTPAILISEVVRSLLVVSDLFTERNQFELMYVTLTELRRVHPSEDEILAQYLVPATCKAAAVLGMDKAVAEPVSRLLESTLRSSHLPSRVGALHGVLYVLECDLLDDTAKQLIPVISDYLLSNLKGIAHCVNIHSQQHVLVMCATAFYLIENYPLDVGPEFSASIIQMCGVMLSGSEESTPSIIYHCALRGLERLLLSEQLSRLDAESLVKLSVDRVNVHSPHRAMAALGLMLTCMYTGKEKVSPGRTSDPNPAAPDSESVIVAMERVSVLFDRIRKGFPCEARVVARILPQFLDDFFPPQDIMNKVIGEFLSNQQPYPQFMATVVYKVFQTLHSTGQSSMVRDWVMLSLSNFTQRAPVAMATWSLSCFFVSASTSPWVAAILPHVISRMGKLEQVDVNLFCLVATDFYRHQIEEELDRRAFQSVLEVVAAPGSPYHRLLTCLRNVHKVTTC

Row | Compound | inhibition
1 | CN(Cc1ccccc1)C(=O)c1ccc(N2CC3CC(C2)c2cccc(=O)n2C3)c([N+](=O)[O-])c1 (stereo not drawn) | 9% (inactive)
2 | CC(=O)NC(Cc1c[nH]c2ccccc12)C(=O)O (stereo not drawn) | 3.4% (inactive)
3 | Cc1ccccc1Oc1nc(N2CCCC2)nc2c1CN(Cc1ccncc1)CC2 | 17.7% (inactive)
4 | Cc1ccccc1N1CCN(C(=O)Cc2cn(C)c3ncccc23)CC1 | 10.1% (inactive)
5 | Cc1sc2ncnc(N3CCN(c4ccccn4)CC3)c2c1-c1ccc(F)cc1 | 0.3% (inactive)
6 | CCOc1ccccc1CN1CCC(C(=O)N2CCN(Cc3ccccc3)CC2)CC1 | 2.9% (inactive)
7 | COc1cc(/C=C2/SC(=O)NC2=O)cc(Br)c1O | 7% (inactive)
8 | O=C1NC2(CCN(C(=O)c3ccccc3)CC2)Nc2cc(Cl)ccc21 | -7.3% (inactive)
9 | CCN1CCN(c2ncc3c(n2)CCN(Cc2cc(OC)c(OC)cc2OC)C3)CC1 | 23.9% (inactive)
10 | CC(=O)N1c2c(cc(Br)cc2S(=O)(=O)Nc2cccc([N+](=O)[O-])c2)CC1C (stereo not drawn) | 6% (inactive)
11 | CCOc1ccccc1NC(=O)N1CC2CN(S(=O)(=O)c3ccc(C)cc3)CC(C1)O2 | -6.22% (inactive)
12 | O=C(NCCSc1c[nH]c2ccccc12)c1ccc(Cl)c([N+](=O)[O-])c1 | 37% (inactive)
13 | O=C(CCc1ccccc1)N1N=C(c2cccc([N+](=O)[O-])c2)CC1(O)C(F)(F)F (stereo not drawn) | 26% (inactive)
14 | CCOc1cc(C=C2C(=O)OC(C)(c3ccccc3)OC2=O)ccc1O (stereo not drawn) | 7% (inactive)
15 | CCC(C(=O)NCC(C)(O)CCSC)c1ccccc1 (stereo not drawn) | -4.2% (inactive)
16 | CC(C)CCNC(=O)C1(C)CCC(=O)N1Cc1ccc(OC(C)C)cc1 (stereo not drawn) | 0.89% (inactive)
17 | Cc1nnc(NC(=O)CSc2nc(C(C)C)ccc2C#N)s1 | -5% (inactive)
18 | Cc1ccc(COCc2nn(C)c3c2CN(C(=O)Nc2cccc(C)c2)CC3)cc1 | 30.3% (inactive)
19 | C=CCOc1ccc(/C=C2/C(=O)ON=C2C)cc1OCC | 89% (active)
20 | O=C1CSC(c2ccccc2[N+](=O)[O-])N1c1ccc(Br)cc1 (stereo not drawn) | 28% (inactive)
21 | COc1ccc2oc(=O)c(-c3nnc(Nc4ccc(C)cc4)s3)cc2c1 | 3% (inactive)
22 | COc1cc2c(cc1NC(=O)c1ccc(OC)c(OC)c1OC)oc1ccccc12 | -2.6% (inactive)
23 | CCCN1C(=O)COc2ccc(-c3noc(-c4ccccc4C(F)(F)F)n3)cc21 | -2.1% (inactive)
24 | CC(C)N(c1snnc1N)C(C)C | -2.94% (inactive)

Row | Compound | inhibition
25 | O=C1C2C(C(=O)N1c1cc([N+](=O)[O-])ccc1Cl)C1C=CC2C12CC2 (stereo not drawn) | 4% (inactive)
26 | N#Cc1ccc(C(=O)N2CCCC2c2nc(-c3cccc(C(F)(F)F)c3)no2)cc1 (stereo not drawn) | 2.8% (inactive)
27 | Cc1cccc(OCC(=O)N2CCCC(OCc3nc(C)no3)C2)c1 (stereo not drawn) | -7.37% (inactive)
28 | COc1ccc(/C=C/C(=O)Nc2c3c(nn2-c2ccccc2C)CSC3)cc1OC | 29% (inactive)
29 | Cc1ccc(C)c(NC(=O)c2cc3n(n2)CCCN(Cc2ccccc2)C3=O)c1 | -4.93% (inactive)
30 | Cc1cccc(NC(=O)C2CCN(C(=O)c3ccc(F)cc3)CC2)c1 | -0.6% (inactive)
31 | COC(=O)C(C)Oc1ccc2c(c1)OC(=Cc1ccccc1C)C2=O (stereo not drawn) | 0.9% (inactive)
32 | N#CSc1ccc(NC(=O)c2ccc(-n3cnnn3)cc2)cc1 | 8.8% (inactive)
33 | Cn1cc(CCN2CCN(C(=O)c3ccc(C(F)(F)F)cc3)CC2)c2cccnc21 | 54.6% (active)
34 | CCCN1CCn2cc(C(=O)N3CCN(c4cccc(OC)c4)CC3)nc2C1 | 4.51% (inactive)
35 | COCc1noc(C2CCCCN2CC(=O)NCc2cccs2)n1 (stereo not drawn) | 0.04% (inactive)
36 | N#CC1=C(N)Oc2ccc3ncccc3c2C1c1ccccc1F (stereo not drawn) | 49% (inactive)
37 | Cc1ccccc1NC(=O)NCc1ccsc1 | -8.6% (inactive)
38 | COc1ccc2nc(SCC(=O)NCc3cccs3)[nH]c2c1 | -2% (inactive)
39 | COC(=O)Nc1nc(CC(=O)NCc2nc3ccccc3[nH]2)cs1 | -0.6% (inactive)
40 | COc1ccccc1C(=O)N1CCc2c(nc3cc(-c4ccccc4Cl)[nH]n3c2=O)C1 | 63.9% (active)
41 | O=C1NC(=O)/C(=C\c2ccc(OCc3ccc([N+](=O)[O-])cc3)c(Br)c2)N1 | 10% (inactive)
42 | Cc1cc(C2CCCN2C(=O)c2cc(-c3ccccc3F)no2)no1 (stereo not drawn) | -0.13% (inactive)
43 | O=C(CC1COc2ccccc2NC1=O)Nc1ccc(C(F)(F)F)cc1 (stereo not drawn) | -6.9% (inactive)
44 | O=S(=O)(c1cccnc1)N1CCN(c2ccc(-c3cccs3)nn2)CC1 | -2.7% (inactive)
45 | COc1cccc(C(=O)N2CCC(Oc3nc4c(C)ccc(C)c4s3)CC2)c1OC | 64.4% (active)
46 | CC1(C)CC(=O)C2=C(C1)c1c(ccc3ncccc13)NC2c1ccc([N+](=O)[O-])cc1 (stereo not drawn) | 54% (active)
47 | COc1ccc(CCNC(=O)COc2ccccc2Br)cc1OC | 1.8% (inactive) and -8.4% (inactive)
48 | O=[N+]([O-])c1ccc(SCCO)c2ncccc12 | 6% (inactive)

Row | Compound | inhibition
49 | COC1=C(N2CCOCC2)C(=O)c2ccccc2C1=O | -2.9% (inactive)
50 | COc1ccc(C(=O)C=Cc2ccc(C)cc2)c(OC(=O)c2ccco2)c1 | 17% (inactive)
51 | N#CC1=C(N)Oc2c(c(=O)[nH]c3ccccc23)C1c1cccs1 (stereo not drawn) | 8% (inactive)
52 | O=C(c1ccco1)N1CCN(C(=O)C2CC(c3ccc(F)cc3)=NO2)CC1 (stereo not drawn) | -6.79% (inactive)
53 | CCCNc1cc(N2CCC(CCC(=O)NCc3ccccn3)CC2)ncn1 | 1.6% (inactive)
54 | Cc1ccc2c(c1)C(c1ccc(F)cc1)N(C(=O)c1ccc(C)c(C)c1)CC(=O)N2 (stereo not drawn) | 69% (active)
55 | O=c1[nH]c(-c2ccccc2)cn1-c1cccc(C(F)(F)F)c1 | 12% (inactive)
56 | O=C1CSC(c2ccccc2[N+](=O)[O-])N1c1ccc(Oc2ccccc2)cc1 (stereo not drawn) | 59% (active)
57 | Cc1ccc(C(O)=C2C(=O)C(=O)N(c3ncccn3)C2c2cccc(Br)c2)cc1 (stereo not drawn) | 51.6% (active)
58 | CC(=O)NC(c1cccs1)c1cc(Cl)c2cccnc2c1O (stereo not drawn) | 70% (active) and 100% (active)
59 | CCc1ccc(S(=O)(=O)N=C2C=C(Br)C(=O)c3ccccc32)cc1 | 38% (inactive)
60 | COCOCCn1cc(CN2CCS(=O)(=O)N(Cc3ccc(-c4cccc(N(C)C)c4)cc3)C(CC(C)C)C2=O)nn1 (stereo not drawn) | 65.8% (active)
61 | CC(=O)N1CCc2[nH]c3ccc(C(=O)NCCc4ccccn4)cc3c2C1 | 58.7% (active)
62 | CCOC(=O)N1CCC2(CC1)N=C(c1ccccc1O)CC(c1ccc(F)c(Cl)c1)N2 (stereo not drawn) | 51.8% (active)
63 | O=C(c1ccc(F)cc1)N1CCc2nc[nH]c2C1 | -20.2% (inactive)
64 | O=[N+]([O-])c1ccc(N2CCN(CC3CC4C=CC3C4)CC2)cc1 (stereo not drawn) | 19.4% (inactive)
65 | N#CCn1cccc1-c1nc(-c2ccncc2)no1 | 38.7% (inactive)
66 | COc1ccc(C(=O)Nc2ccc(-n3nncc3-c3ccccc3)cc2)cc1OC | 57% (active)
67 | COc1ccc(C2CC(c3cccc(F)c3)=NN2C(=O)CN2CCCCC2)cc1 (stereo not drawn) | 36.7% (inactive)
68 | O=C(CSc1nnc(-c2ccco2)c(-c2ccco2)n1)Nc1ccc(Br)cc1 | 79% (active)
69 | CC1CCN(c2ccc(N)cc2)CC1 | 79.6% (active)
70 | COc1c(S(=O)(=O)Nc2ccc(CC(=O)O)cc2)ccc(Cl)c1Cl | -3% (inactive)
71 | COc1cccc(C2CC(c3cccc(Cl)c3)n3nc(N)nc3N2)c1 (stereo not drawn) | 30.3% (inactive)
72 | O=C1CCC[C@@H]2C[C@@]3(C[C@@H]4CCN1[C@H]24)Nc1ccccc1NC3=NCc1ccccc1 | 11.5% (inactive)

Row | Compound | inhibition
73 | COc1cccc(C2CC(c3ccc(C)cc3C)=NC3(CCN(C(C)=O)CC3)N2)c1O (stereo not drawn) | 7.51% (inactive)
74 | CCCCN=C(C(=O)Nc1ccc(Cl)c(C(F)(F)F)c1)c1ccccc1NC(C)=O | 0% (inactive)
75 | COc1ccc(-c2cc(C(F)(F)F)n3nc(C(=O)N4CCC(C)CC4)cc3n2)cc1OC | 4% (inactive)
76 | CCOC(=O)N1CCC2(CC1)N=C(c1cc(Cl)ccc1O)CC(c1ccc(C)cc1)N2 (stereo not drawn) | 6.77% (inactive)
77 | CCCCC(=O)Nc1c2c(nn1-c1ccc([N+](=O)[O-])cc1)CS(=O)(=O)C2 | -1% (inactive)
78 | Cc1ccc(-c2csc(/C(C#N)=C/c3ccc([N+](=O)[O-])cc3)n2)cc1 | 12.1% (inactive)
79 | Cc1ccc(C(=O)N2CCC(n3cnnc3-c3ccccc3)C2)cn1 (stereo not drawn) | -1.7% (inactive)
80 | CC1=NOC(=O)/C1=C/c1ccc(-c2cc(Cl)ccc2Cl)o1 | -2% (inactive)
81 | Clc1ccc(C2C=C(c3cccc(Br)c3)Nc3nnnn32)c(Cl)c1 (stereo not drawn) | -5% (inactive)
82 | OC(COc1ccccc1Br)CN1CCN(Cc2ccccc2)CC1 (stereo not drawn) | -4% (inactive)
83 | Cc1ccc2[nH]cc(CCN3CC(C(=O)Nc4cccc(C)c4C)CC3=O)c2c1 (stereo not drawn) | 30.5% (inactive)
84 | Cc1ccc(C(=O)Nc2cc(-c3ccccn3)no2)cc1 | 1.2% (inactive)
85 | CCN(Cc1ccccc1)C(=O)c1ccccc1Cl | -7.8% (inactive)
86 | O=C1c2cccc(N3CCCCC3)c2C(=O)c2cccc(Cl)c21 | 98% (active)
87 | CCOc1cc(/C=C2\NC(=O)NC2=O)cc(Cl)c1OC(C)C | 14% (inactive)
88 | O=C(CSc1ncc(CO)n1Cc1ccccc1)Nc1ccc([N+](=O)[O-])cc1 | 20.9% (inactive)
89 | Cc1cccc(NS(=O)(=O)c2ccc3[nH]c4c(c3c2)CCCC4)c1 | 98.9% (active)
90 | COc1cc(CN2CCN(CCO)CC2)c([N+](=O)[O-])cc1OC | 1.8% (inactive)
91 | O=C(CCC(=O)N1CC2CCCN2c2ccccc21)NCCCN1CCCCC1 (stereo not drawn) | 7.41% (inactive)
92 | N#CCOc1ccc2c(=O)c(-c3ccccc3)coc2c1 | -3% (inactive)
93 | CC(C)(CCl)C(=O)N1CCN(c2cc(Oc3ccc(F)c(F)c3)ncn2)CC1 | 6.2% (inactive)
